# Compounds with a hit are over-represented: about 2.8% of the library has one in this group of screens.
# Shn3 inh set2 = reduction of Shn3 3'UTR firefly luciferase signal, primary screen, Schnurri-3 inhibitor project, cell-based, Clone20 osteoblasts, set 2 | Clone20 osteoblast Shn3 3'UTR firefly luciferase, 24 h | inhibition, % at 12.5 µM | 360,000 tested, 0.52% active;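 active means mean inhibition of at least 75% with every replicate also reaching 75%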;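 further: 0% = median of neutral control wells and 100% = pilot-screen positive control compound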
# TRPM1 prom inh = inhibitors of MITF-dependent TRPM1 promoter reporter, primary screen, cell-based, SK-MEL-5, single point, luciferase | SK-MEL-5 TRPM1 promoter luciferase, 24 h | inhibition, % at 12.5 µM | 330,000 tested, 0.83% active;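 active means mean inhibition across replicates of 60% or more, whatever share of single replicates reaches that level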
# Peg3 prom inh-1 = Peg3 promoter-driven luciferase inhibitors, primary screen, cell-based, HeLa, luciferase luminescence. inhibition, % at 20 µM. HeLa PEG-Prom luciferase reporter, overnight. 360,000 tested, 1.7% active;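 active means inhibition of at least 50% at 20 µM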
# KKLEB tox = cytotoxicity in KKLEB CF airway cells, primary screen, cytotoxicity control for CF NF-kB inhibitor project, cell-based, uHTS, fluorescence assay plates; 360,000 tested, 0.36% active; AID 602141, 2011; KKLEB CF airway cells viability, ATPlite luminescence, overnight; hits give low values; cells stimulated with P. aeruginosa culture filtrate; activity change (cytotoxicity), % at 5 µM;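 active means corrected activity change at or below -50% at 5 µM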
# CF NFkB block = inhibitors of PAF-induced NF-kB signaling, primary screen, cell-based, GFP fluorescence, uHTS; KKLEB NF-kB-GFP reporter, GFP fluorescence overnight; inhibition, % at 5 µM; 360,000 tested, 0.86% active; AID 588850, 2011;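 active means at least 50% inhibition at 5 µM, scaled per plate between neutral and stimulator controls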;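 further: PAF is a Pseudomonas aeruginosa culture filtrate used as stimulus; plate controls were PAF-stimulated DMSO wells for no effect and unstimulated DMSO wells for full effect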
# HIF-2a inh = HIF-2a reporter inhibitors, primary screen, luminescence, 786-0 RCC cells; 786-0 RCC cells HIF-2a reporter, luciferase luminescence, overnight; inhibition, % at 18.8 µM; 360,000 tested, 0.72% active; AID 624352, 2012;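 active means inhibition of the luminescence signal of 40% or more relative to plate controls, in a single-dose primary screen at 18.75 µM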
# Peg3 prom inh-2 = Peg3 promoter reporter inhibitors, retest, confirmation, cell-based, HeLa, luciferase reporter, single concentration | shares compounds with Peg3 prom inh-1 | HeLa PEG-Prom luciferase reporter, luminescence, overnight | inhibition, % at 20 µM | 1,300 tested, 84% active | AID 602417, 2012;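 active means at 20 µM dose, 40% or more inhibition averaged across four replicates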
# * marks the source's active call; other numbers are inactive results; ? = inconclusive; . = not tested or not shown.
SMILES,Shn3 inh set2,TRPM1 prom inh,Peg3 prom inh-1,KKLEB tox,CF NFkB block,HIF-2a inh,Peg3 prom inh-2
Cc1ccc(C(=O)N2CCCCC2)cc1S(=O)(=O)N1CCOCC1,29,4,18,11,-19,10,.
COc1ccc(OC)c(Nc2ncnc3ccccc23)c1,-7,-15,-7,-2,11,-9,.
O=[N+]([O-])c1cc(-c2csc(NCCc3nc4cc(C(F)(F)F)ccc4n3CCCO)n2)ccc1Cl,17,-24,54*,-10,-18,-4,20
COCCCNC(=O)c1ccc(Cn2c(=O)c3ccccc3n(Cc3ccccc3C#N)c2=O)cc1,8,16,54*,1,7,13,57*
COc1cc(OC)c(OC)cc1CCC(C)NCCC(c1ccccc1)c1ccccc1 (stereo not drawn),?,53,97*,-11,5,4,88*
Cc1ccc(-c2cc3c(N=O)c4ccccc4c-3n[nH]2)cc1,64,74*,59*,-81*,-22,68*,69*
CC[N+](C)(C)CC/C=C1/c2ccccc2Sc2ccc(Cl)cc21,-8,.,-4,5,-18,16,.
COc1ccc(-c2cc(C(F)F)n3ncc(C(=O)n4ccnc4C)c3n2)cc1,20,26,55*,-32,74*,31,95*
CC[C@]12c3[nH]c4ccc(OC)cc4c3CCN1C(=O)C(CC(=O)NC(C)(C)C)C[C@@H]2C(=O)N1CCN(C(=O)c2ccco2)CC1 (stereo partly drawn),-29,4,-3,2,5,-1,.
CCN(C(=O)CSc1nc2n[nH]c(C)c2c(=N)n1-c1ccc(Cl)c(C)c1)c1cccc(C)c1,27,19,72*,6,27,18,49*
Cc1cccc(N2CCN(C(=O)C3CCN(c4ncnc5c4nc4n5CCCCC4)CC3)CC2C)c1 (stereo not drawn),75,43,55*,-9,-8,1,43*
CC(C)S(=O)(=O)N1CCCC(C(=O)c2cccc(Cl)c2)C1 (stereo not drawn),0,-15,7,-1,-6,-2,.
CCN(Cc1ccccc1)S(=O)(=O)c1ccc(C(=O)N(CCCN(C)C)c2nc3cc4c(cc3s2)OCO4)cc1,26,93*,87*,0,-11,3,99*
CCCCN(C(=O)c1ccc(S(=O)(=O)N2CCC(C)CC2)cc1)C1CCS(=O)(=O)C1 (stereo not drawn),15,9,17,-10,1,14,.
O=C(Nc1ccc(-c2cn3ccsc3n2)cc1)c1ccc(F)c(S(=O)(=O)N2CCOCC2)c1,10,47,80*,25,-40,-78,96*
O=C(c1cc(-c2ccccn2)nc2ccc(Cl)cc12)N1CCN(CCc2ccccc2)CC1,10,13,51*,-18,4,17,36
CCc1ccc(/C=C2\SC(=S)N(CCCC(=O)Nc3cc(C)on3)C2=O)cc1,65,.,72*,6,-12,77*,66*
Cc1nc2c(OCc3ccc(OC(F)F)cc3)cccn2c1N(C)C(=O)CCC1CCCC1,47,.,65*,-7,0,0,54*
NS(=O)(=O)c1ccc(CNC(=O)c2sccc2-c2ccccc2)cc1,2,-3,7,-6,6,9,.
Cc1cc(S(=O)(=O)c2ccc(Cl)cc2)nc(S(=O)(=O)c2ccc(Cl)cc2)c1C#N,91*,.,113*,-93*,88*,89*,97*
Nc1c(C(=O)Nc2nc3ccccc3s2)sc2nc(-c3cccs3)ccc12,82,?,95*,-41,12,-40,64*
O=C1CN(CC(=O)NC2CCCc3ccccc32)CCN1 (stereo not drawn),-1,6,4,-12,-25,9,.
O=C(N/N=C/c1ccccc1Cl)c1n[nH]c2c1CCCC2,54,67*,78*,-21,15,-17,16

# Screening data deposited in PubChem by several laboratories.
